# Assay results: PubChem BioAssay (NCATS)
# Unmarked numbers belong to inactive results. Inconclusive results are not listed. Activity calls are given as the source filed them. Unless noted, calls come from the whole dose curve; as a rule, active = well fitted curve in the direction sought with a large enough effect; inconclusive = small, poorly fitted or top-dose-only effect, or another doubt; inactive = no such curve, though single readings can be large; an effect the other way counts as inactive or inconclusive.
# How the values were obtained:
# [1] = system: OV90; experiment: Primary qHTS to identify gynecologic anti-cancer compounds using libraries of approved drugs and bioactive compounds (AID 1345084); settings: Gynecologic cancer cell panel viability, ATPlite luminescence, 48 h; series mostly up to 57.5 µM; note: nearly all actives have a fitted effect of over 55% in size; note: potency is the fitted concentration of half-maximal effect; for activity change, negative = cytotoxicity: % is set by controls: 0 for no effect and ±100 for the full control effect
# Procedure, shortened: (§1)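 Cells, 1,000 per well, plated 16 h, then exposed 48 h at 37 C to compounds. Viability by ATPlite luminescence after 15 min at room temperature.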
# [2] = system: SKOV3; experiment: as above; settings: Gynecologic cancer cell panel viability, ATPlite luminescence, 48 h; series mostly up to 57.5 µM
# Procedure, shortened: as §1
# [3] = system: Tov112D; experiment: as above; settings: Gynecologic cancer cell panel viability, ATPlite luminescence, 48 h; series mostly up to 57.5 µM
# Procedure, shortened: as §1
# [4] = system: PA-1; experiment: as above; settings: Gynecologic cancer cell panel viability, ATPlite luminescence, 48 h; series mostly up to 57.5 µM
# Procedure, shortened: as §1
# [5] = system: Tov-21-G; experiment: as above; settings: Gynecologic cancer cell panel viability, ATPlite luminescence, 48 h; series mostly up to 57.5 µM
# Procedure, shortened: as §1
# [6] = qHTS assay to identify inhibitors of the type 1 interferon - major histocompatibility complex class I in skeletal muscle: Counter screen cell viability and HiBit confirmation (AID 1347412); settings: iHSKM muscle cells + IFN-b, HiBiT or CellTiter-Glo, 24 h; for Potency: HiBiT; note: potency is the fitted concentration of half-maximal effect; for activity change, negative = inhibition: % is set by controls: 0 for no effect and ±100 for the full control effect; for all read-outs here: nearly all actives have a fitted effect of over 60% in size
# Procedure, shortened: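 Myoblasts (C25cl48, HLA-B HiBiT) seeded in medium without dexamethasone, IFN-b 4 ng/ml added except unstimulated columns; 1 hr later compounds pinned (12-pt 1:3, top 46 uM final). Incubated 24 hrs, lysed 10 min, luminescence measured.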
# [7] = Drug repurposing screens with cells derived from glioblastoma tumor samples (AID 1345199); settings: GBM patient neurospheres viability, ATP luminescence, 48 h; note: nearly all actives have a fitted effect of over 40% in size; note: potency is the fitted concentration of half-maximal effect; for activity, negative = cell killing: % is set by controls: 0 for no effect and ±100 for the full control effect
# Procedure, shortened: (§2)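 Primary testing used CD133+ neurospheres from four GBM patients, seven concentrations, 48 h exposure and ATP-based viability; confirmation added three slower-growing patient lines.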
# [8] = system: astro; experiment: as above; settings: viability, ATP luminescence, 48 h; series mostly up to 91.6 µM
# Procedure, shortened: as §2
# [9] = target: Nuclear receptor subfamily 1 group I member 2 (Rattus norvegicus) (UniProt Q9R1A7); experiment: qHTS assay for small molecule activators of the rat pregnane X receptor (rPXR) signaling pathway (AID 651751; call rule not given here; note: 0% is about no effect); settings: rPXR reporter cells, luciferase (One-Glo), 24 h
# [10] = qHTS assay for small molecule activators of the human pregnane X receptor (PXR) signaling pathway (AID 720659; call rule not given here; note: 0% is about no effect)
# Chain of Nuclear receptor subfamily 1 group I member 2 (Rattus norvegicus) (Q9R1A7 whole entry, looked up): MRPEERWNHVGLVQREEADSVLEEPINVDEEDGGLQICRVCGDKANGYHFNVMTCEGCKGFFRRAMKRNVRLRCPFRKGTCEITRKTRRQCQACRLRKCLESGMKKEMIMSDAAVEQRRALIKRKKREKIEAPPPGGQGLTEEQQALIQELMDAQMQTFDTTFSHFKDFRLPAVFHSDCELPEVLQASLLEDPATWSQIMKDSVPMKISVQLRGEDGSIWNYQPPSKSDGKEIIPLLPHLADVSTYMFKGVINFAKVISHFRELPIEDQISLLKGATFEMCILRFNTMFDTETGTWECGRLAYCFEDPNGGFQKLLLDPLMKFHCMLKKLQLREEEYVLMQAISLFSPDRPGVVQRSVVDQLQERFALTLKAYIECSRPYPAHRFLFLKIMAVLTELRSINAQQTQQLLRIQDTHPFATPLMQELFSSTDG
structure (smiles),measurement,setting,value
COc1cc2c(cc1O)CC[C@H]1[C@@H]2CC[C@]2(C)[C@H](O)CC[C@@H]12,Potency,[1],inactive
same,Potency,[2],3.16 µM (active)
same,Potency,[3],1 µM (active)
C=C(CCC1=C(C)[C@H]2[C@H](CC3[C@@H]4CC=C5C[C@@H](O)C[C@@H](O)[C@]5(C)C4[C@H](O)C[C@@]32C)O1)CO[C@@H]1O[C@H](CO)[C@@H](O)[C@H](O)[C@H]1O (some centres not stated),Potency,[4],3.16 µM (active)
same,Potency,[2],2.82 µM (active)
same,Potency,[5],2.51 µM (active)
same,Potency,[3],1.12 µM (active)
COc1cc(Br)c(Nc2nc(-c3c(C)nc4ncccn34)cs2)c(Br)c1,Potency,[4],4.47 µM (active)
same,Potency,[2],8.91 µM (active)
same,Potency,[5],10 µM (active)
CN(C)C/C=C/C(=O)Nc1cccc(C(=O)Nc2ccc(Nc3nccc(-c4cccnc4)n3)cc2)c1,Potency,[1],10 µM (active)
same,Potency,[3],10 µM (active)
C#CC[C@H](c1nc2cc(Cl)ccc2c(=O)n1Nc1ccccc1)N(CCCN)C(=O)c1cccc(Cl)c1F,Potency,[1],inactive
same,Potency,[3],0.355 µM (active)
CCN(CC)CCN(Cc1ccc(-c2ccc(C(F)(F)F)cc2)cc1)C(=O)Cn1c(SCc2ccc(F)cc2)nc(=O)c2c1CCC2,Potency,[4],28.2 µM (active)
same,Potency,[2],7.94 µM (active)
same,Potency,[3],35.5 µM (active)
C/C=C/c1ccc(O[C@@H]2O[C@H](CO)[C@@H](O)[C@H](O)[C@H]2O)c(OC)c1,Potency,[1],inactive
same,Potency,[3],inactive
Cc1ccccc1-n1c([C@H](C)Nc2nc(N)nc3nc[nH]c23)nc2cccc(C)c2c1=O,Potency,[1],inactive
same,Potency,[2],inactive
same,Potency,[3],inactive
C=CC(=O)Nc1cc(Nc2nccc(-c3c[nH]c4ccccc34)n2)c(OC)cc1N(C)CCN(C)C,Potency,[4],4.47 µM (active)
COC(=O)C1(C)c2[nH]c3ccccc3c2CCN1C(=O)CCl (configuration not stated),Potency,[1],inactive
same,Potency,[5],22.4 µM (active)
Cc1cccc(/C=N/Nc2cc(N3CCOCC3)n3nc(-c4ccncc4)cc3n2)c1,Potency,[1],2 µM (active)
same,Potency,[3],3.98 µM (active)
CCOc1cc(C(=O)N2CCC(N3CCN(C)CC3)CC2)ccc1Nc1ncc2c(n1)N(C1CCCC1)c1ccccc1C(=O)N2C,Potency,[1],inactive
same,Potency,[2],35.5 µM (active)
same,Potency,[3],inactive
same,Potency,[6],12.5 µM (active)
same,"activity change, negative = inhibition","[6]; Viability, at 45.9 µM (top of the series)",-25.1%
Cc1cc(N2CCN([C@@H]3CN[C@H](C(=O)N4CCSC4)C3)CC2)n(-c2ccccc2)n1,Potency,[1],inactive
same,Potency,[5],inactive
same,Potency,[3],inactive
COc1cc2ncnc(Nc3ccc(F)c(Cl)c3)c2cc1NC(=O)/C=C/CN1CCCCC1,Potency,[1],inactive
same,Potency,[2],10 µM (active)
same,Potency,[6],19.8 µM (active)
CC(=O)O[C@H]1C(=O)[C@@]2(C)[C@H]([C@H](OC(=O)c3ccccc3)[C@]3(O)C[C@H](OC(=O)[C@H](O)[C@@H](NC(=O)c4ccccc4)c4ccccc4)C(C)=C1C3(C)C)[C@]1(OC(C)=O)CO[C@@H]1C[C@@H]2O,"activity change, negative = cytotoxicity",[1],-15.2% [at 11.6 µM]
same,"activity change, negative = cytotoxicity",[2],0% [at 11.6 µM]
same,"activity, negative = cell killing","[7]; at 45.9 µM (top of the series), tumour line B",-12.5%
same,Potency,[7]; tumour line A,31.6 µM (active)
same,Potency,[7]; tumour line D,0.1 µM (active)
same,Potency,[8],39.8 µM (active)
C[C@@H](Oc1cc(-n2cnc3ccc(OC4CCN(C)CC4)cc32)sc1C(N)=O)c1ccccc1C(F)(F)F,Potency,[4],0.316 µM (active)
CC(Oc1ccc2[nH]nc(/C=C/c3cnn(CCO)c3)c2c1)c1c(Cl)cncc1Cl (configuration not stated),Potency,[4],6.31 µM (active)
same,Potency,[5],3.55 µM (active)
COc1cc(-c2ncn(/C=C\C(=O)OC(C)C)n2)cc(C(F)(F)F)c1,Potency,[4],0.562 µM (active)
CCC1C(=O)N(C)c2cnc(Nc3ccc(C(=O)NC4CCC(N5CCN(CC6CC6)CC5)CC4)cc3OC)nc2N1C(C)C (configuration not stated),Potency,[4],0.316 µM (active)
CNC(=O)c1ccccc1Nc1nc(Nc2ccc(N3CCNCC3)cc2)ncc1Cl,Potency,[4],0.316 µM (active)
same,Potency,[5],0.355 µM (active)
Cc1cc(Nc2ncc3cc(-c4c(Cl)cccc4Cl)c(=O)n(C)c3n2)ccc1F,Potency,[4],3.98 µM (active)
same,Potency,[2],3.55 µM (active)
same,Potency,[5],3.98 µM (active)
same,Potency,[3],3.55 µM (active)
COc1cc(N2CCOCC2)ccc1Nc1ncc(Cl)c(Nc2ccccc2NS(C)(=O)=O)n1,Potency,[4],2.82 µM (active)
same,Potency,[5],3.16 µM (active)
O=C(Nc1nc2ccccc2n1CCc1ccccc1)c1ccccc1,Potency,[4],31.6 µM (active)
CC(=O)OC1C(=O)C2(C)C(O)CC3OCC3(OC(C)=O)C2C(OC(=O)c2ccccc2)C2(O)CC(OC(=O)C(O)C(NC(=O)c3ccccc3)c3ccccc3)C(C)=C1C2(C)C (configuration not stated),Potency,[1],inactive
same,Potency,[3],inactive
Cc1ccc(S(=O)(=O)c2ccc([N+](=O)[O-])o2)cc1,Potency,[4],14.1 µM (active)
same,Potency,[2],25.1 µM (active)
same,Potency,[5],7.94 µM (active)
CC(C)C(CO)Nc1nc(Nc2cc(N)cc(Cl)c2)c2ncn(C(C)C)c2n1 (configuration not stated),Potency,[4],14.1 µM (active)
same,Potency,[2],28.2 µM (active)
same,Potency,[5],22.4 µM (active)
same,Potency,[3],20 µM (active)
C=C1C(=O)O[C@@H]2/C=C(\C)C(=O)/C=C/[C@](C)(O)C[C@@H](OC(=O)C(C)C)[C@@H]12,Potency,[4],4.47 µM (active)
same,Potency,[2],5.62 µM (active)
same,Potency,[5],3.98 µM (active)
same,Potency,[3],15.8 µM (active)
CC(O)/C=C/C1(O)C2(C)COC1(C)CC(O)C2 (configuration not stated),Potency,[4],inactive
C=C1C(=O)O[C@H]2C1[C@H](OC(=O)/C(=C/CO)COC(=O)/C(C)=C/CO)CC(=C)[C@@H]1CC(=O)[C@@H](C)[C@@H]12 (some centres not stated),Potency,[1],inactive
same,Potency,[3],inactive
Cc1ccc(N)cc1O,Potency,[8],inactive
same,max response,[9],0.897%
same,outcome,[10],inactive
